# Compound activity as filed in PubChem.
# Compounds with a hit are over-represented: about 6.7% of the library has one in this group of screens.
# MCF10A rereplic = inducers of DNA re-replication in MCF 10A breast cells; MCF 10A DNA re-replication, Hoechst nuclear intensity, 48 h; Potency, µM (series often up to 46.1 µM), for the others: at the top dose activity, positive = re-replication, most hits filed as activators; 2.9% of 350,000 active; AID 624296; also: % of control where 0% means no effect; nearly all actives have a fitted effect of over 50% in size
# KB-3-1 tox = kills parental KB-3-1 adenocarcinoma cells; KB-3-1 viability, CellTiter-Glo ATP luminescence, 72 h; Potency, µM (top dose mostly 46.1 µM), most hits filed as cytotoxic; 1.4% of 400,000 active; AID 1347075; also: % is scaled to controls: 0 for no effect and ±100 for the full control effect; nearly all actives have a fitted effect of over 60% in size
#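 Viability of parental KB-3-1 cells, measured by CellTiter-Glo luminescence, followed a 72 h incubation at 37 °C with pinned compounds in phenol-red-free DMEM containing 10% FBS.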
# PINK1 expr mod = PINK1 expression modulation; Potency, µM (highest dose often 76.6 µM), without a hit: at the highest dose activation (PINK1 increase), usual class: activators; PINK1 immunofluorescence, high-content cytometry, 24 h; 0.2% of 410,000 active; active = well fitted activation curve with a large enough effect; inconclusive = small, poorly fitted or top-dose-only effect; cell line not stated here; also: % of control where 0% means no effect; nearly all actives have a fitted effect of over 65% in size
#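 Measures PINK1 amount and localization on or inside mitochondria by immunofluorescence. Stable cells get compounds at 5 concentrations for 24 hours before fixation and staining; CCCP controls included.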
# SW480 rerep = DNA re-replication induction in SW480 cells. 1.8% of 340,000 active. SW480 DNA re-replication, Hoechst DNA content imaging, 48 h. Potency, µM (highest dose often 46.1 µM), for inactives: at the highest dose re-replication activation, hits mostly activators; also: % of control where 0% means no effect; nearly all actives have a fitted effect of over 55% in size
#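 First, 250 cells per well were seeded. Next, compound or vehicle (23 nL) was pinned in, plates sat 48 hr at 37 C. Finally Hoechst was added for 40 min before fluorescence scanning.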
# KB-V1 MDR tox = kills drug-selected multidrug resistant KB-V1 cells | KB-V1 MDR cells viability, CellTiter-Glo, 72 h | Potency, µM (highest dose often 46.1 µM), most hits filed as cytotoxic | 3.4% of 400,000 active | AID 1347076; also: % is scaled to controls: 0 for no effect and ±100 for the full control effect; nearly all actives have a fitted effect of over 60% in size
#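 KB-V1, DMEM (no phenol red) + 10% FBS; cpd pin-transferred, titration series; 72 h, 37 degrees C; CellTiter-Glo, luminescence. Data normalized, curve-fit.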
# * marks the source's active call; other numbers are inactive results; i = inactive; ? = inconclusive; . = not tested or not shown; [ ] = dose if it differs, or a comment. Unless noted, calls follow the shape of the dose curve; as a rule, active = well fitted curve in the direction sought with a large enough effect; inconclusive = small, poorly fitted or top-dose-only effect, or another doubt; inactive = no such curve, though single readings can be large; an effect the other way counts as inactive or inconclusive. Potency is read from the fitted curve at half-maximal effect.
SMILES,MCF10A rereplic,KB-3-1 tox,PINK1 expr mod,SW480 rerep,KB-V1 MDR tox
COc1cccc(-c2cn3nc4c(nc3n2)CCCC4)c1,?,18µM*,2%,?,?
NNC(=O)c1cc2c(s1)-c1cc(Cl)ccc1SC2,21µM*,?,8%,29µM*,i
CCC(C(=O)OC)n1nnc2sc(-c3ccccc3)cc2c1=O (stereo not drawn),.,i,6%,.,i
CCCN1C/C(=C/c2cccc([N+](=O)[O-])c2)C(=O)/C(=C/c2cccc([N+](=O)[O-])c2)C1,0.92µM*,?,-2%,1.6µM*,?
COc1ccccc1CNC(=O)c1ccc(NC2=NC3CS(=O)(=O)CC3S2)cc1 (stereo not drawn),-2%,i,-2%,-21%,?
CCOC(=O)c1ccc(NC(=O)Nc2nc3ccccc3s2)cc1,.,i,4%,.,i
Cc1nn(C)cc1C(C(=O)NC1CCCCC1)N(C(=O)Cn1nnc2ccccc21)c1ccc(F)cc1 (stereo not drawn),26µM*,i,2%[38.3 µM],?,i
COc1ccc(OC)c(Nc2c3c(nc4ccccc24)CCC3)c1,3.3µM*,1µM*,?,4.1µM*,3.7µM*
CC(C)Oc1ccc(C(=O)N2CCN(CCc3ccccn3)CC2)cc1,.,i,0%,.,i
O=C(NC(=S)Nc1ccccc1)c1cc(-c2ccccc2)nc2ccccc12,16%,i,0%,10%,i
CCOc1ccc(CN(C)C(=O)[C@H](Cc2ccccc2)NC(=O)OCc2ccccc2)cc1OC,?,?,-2%,12%,10µM*
Cc1cccc(NC(=O)[C@H](Cc2ccccc2)NC(=O)OCc2ccccc2)c1,6%,i,4%,.,?
COc1ccc(CN2CCNC(=O)C2CC(=O)N(C)C2CCOCC2)cc1OC (stereo not drawn),.,i,0%,.,i
COc1ccccc1C(=O)Nc1ccccc1SC(=O)c1ccccc1OC,21µM*,?,-2%,?,i
CN1CCN(C(=O)CCN2C(=O)/C(=C/c3ccc(F)cc3)SC2=S)CC1,?,21µM*,8%,-2%,i
COc1ccccc1C(=O)Nc1ccc2ccccc2c1,6%,i,2%,-6%,i
O=C(c1ccccc1)c1nn(-c2ccccc2)c(=O)cc1C(F)(F)F,?,?,-3%,?,?
Cc1cnc(CNc2nc(-c3ccoc3)nc3ccccc23)cn1,.,.,-1%,.,.
CCCCCc1c(CC)ncn1CCc1ccccc1OC,.,16µM*,32µM*,.,?
Cc1ccc(C(=O)Nc2ccc3c(c2)OCCO3)o1,0%,i,4%[38.3 µM],0%,21µM*
CC(C)C[C@H]1CN(CCCC[C@@H]2CNC(=O)C(=O)N2CCc2ccccc2)C(=O)C(=O)N1Cc1ccccc1,.,i,-1%,.,i
C[C@@H]1CN([C@@H](C)CO)C(=O)c2cc(NC(=O)C3CC3)ccc2O[C@@H]1CN(C)Cc1ccc(Cl)c(Cl)c1,?,i,12%,0%,i
Cc1ccc(C)c(N2CCN(CCCNC(=O)c3cnn(-c4ccccc4Cl)c3C3CCN(C(=O)OC(C)(C)C)CC3)CC2)c1,.,?,-2%,.,?
CCCCN(CCCC)C(=O)c1cc(Cl)ccc1[N+](=O)[O-],13%,i,-1%,?,23µM*
O=C(Nc1nc(-c2ccco2)c(-c2ccco2)s1)c1cnccn1,7%,i,11%,5%,2.1µM*
SMILES,MCF10A rereplic,KB-3-1 tox,PINK1 expr mod,SW480 rerep,KB-V1 MDR tox
Cc1cc(N2CCOCC2)n2ncc(-c3ccc(Cl)cc3)c2n1,6%,i,5%,21µM*,i
CC(=O)c1c(C)[nH]c(C(=O)NCc2ccccc2Cl)c1C,2%,i,-1%,-11%,23µM*
CCN=c1scc(-c2ccc(F)cc2)n1/N=C/c1ccccn1,13%[9.22 µM],i,0%,-89%,?
CCC(=O)Nc1cc(-c2nn3c(C)nnc3s2)ccc1C,0%,i,-2%,-6%,i
CCN(C(=O)COC(=O)CCc1c[nH]c2ccccc12)c1c(N)n(Cc2ccccc2)c(=O)[nH]c1=O,3%,i,-4%,-10%,i
CCOc1ccc(N(C(=O)c2snc(C(N)=O)c2N)C(CC)C(=O)NC2CCCC2)cc1 (stereo not drawn),0%,i,4%,23µM*,i
O=C(Nc1c(C(=O)c2ccc(Cl)cc2)oc2ccccc12)c1cc(=O)c2ccccc2o1,.,i,-1%,.,?
Cc1ccc(C2(CCNS(=O)(=O)c3ccc(C)cc3)CCOC(C(C)C)C2)cc1 (stereo not drawn),?,?,?,22%,3.7µM*
C[C@H](CO)N1C[C@H](C)[C@@H](CN(C)C(=O)Nc2ccccc2F)OCc2cnnn2CCCC1=O,.,i,3%,.,i
CC(C)C[C@H](NC(=O)c1nc[nH]c1C(=O)N[C@@H](CCCCNC(=O)OC(C)(C)C)C(=O)OC(C)(C)C)C(=O)OC(C)(C)C,0%,16µM*,3%,?,?
COc1ccc(O)c(-c2nc(N)nc(N)n2)c1,7.3µM*,?,0%,?,i
O=C(COC(=O)c1cc[n+]([O-])cc1)Nc1cc([N+](=O)[O-])ccc1Cl,0%,i,2%,-5%,i
Cc1ccc(CCNC(=O)c2c3c(nc4ccccc24)C(=O)N(C2CCCCC2)C3)cc1,.,i,1%,.,i
COc1ccc(-c2cc(C3CCN(C(=O)OC(C)(C)C)CC3)[nH]n2)cc1,15%,?,2%,-15%,13µM*
CC/C(=N/NS(=O)(=O)c1ccc(Cl)cc1)c1ccc(O)cc1,0%,i,2%,.,i
COc1ccc(/C=C2\SC(=O)N(CC(=O)Nc3ccc(F)cc3)C2=O)cc1O,26µM*,i,0%,-13%,i
CCCNC(=O)C1CCN(c2ccc(S(=O)(=O)N3CCOCC3)cc2Cl)CC1,2%,i,.,1%,?
O=C(c1cccs1)n1nc(-c2ccccc2)nc1NCc1ccc(F)cc1,72%,?,-1%[38.3 µM],1%,13µM*
COc1ccccc1C(=O)N/C(=C/c1ccc(Br)cc1)C(=O)N1CCOCC1,.,i,0%,.,?
CN(c1ccc(F)cc1)S(=O)(=O)c1ccc(Cl)c(C(=O)NCC2(N3CCOCC3)CCCCC2)c1,9%,i,1%,-7%,18µM*
O=C(c1ccccc1)N(Cc1cccnc1)C1(C(=O)Nc2ccccc2)CCCCC1,16%,?,-3%,?,10µM*
CC(=O)Nc1ccc(S(=O)(=O)N2c3ccccc3C(C)=CC2(C)C)cc1,?,3.3µM*,3%,?,?
Cc1ccc2[nH]nc(C(=O)N3CCOc4ccc(CN5CCc6sccc6C5)cc4C3)c2c1,.,.,4%,.,.
Cc1ccc(S(=O)(=O)Nc2ccc(Nc3nccn4c(-c5cccc(OC(F)(F)F)c5)cnc34)cc2)cc1,.,?,11%,.,?
